# Data reported in PubChem BioAssay AID624040 (The Scripps Research Institute Molecular Screening Center, 2012).
# Among all 360,000 compounds or so, about 2,100 (0.58%) were called active. This is one part of a sample in which actives are shown more often than they occur.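 Rule for the calls: active = inhibition above a per-plate cutoff, the mean of that plate's test compounds plus 3 SD (cut at about 27% in these data); inactive = the rest.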
# Target: Muscarinic acetylcholine receptor M5 (Homo sapiens) (UniProt P08912)
# Sequence (P08912 whole entry, looked up): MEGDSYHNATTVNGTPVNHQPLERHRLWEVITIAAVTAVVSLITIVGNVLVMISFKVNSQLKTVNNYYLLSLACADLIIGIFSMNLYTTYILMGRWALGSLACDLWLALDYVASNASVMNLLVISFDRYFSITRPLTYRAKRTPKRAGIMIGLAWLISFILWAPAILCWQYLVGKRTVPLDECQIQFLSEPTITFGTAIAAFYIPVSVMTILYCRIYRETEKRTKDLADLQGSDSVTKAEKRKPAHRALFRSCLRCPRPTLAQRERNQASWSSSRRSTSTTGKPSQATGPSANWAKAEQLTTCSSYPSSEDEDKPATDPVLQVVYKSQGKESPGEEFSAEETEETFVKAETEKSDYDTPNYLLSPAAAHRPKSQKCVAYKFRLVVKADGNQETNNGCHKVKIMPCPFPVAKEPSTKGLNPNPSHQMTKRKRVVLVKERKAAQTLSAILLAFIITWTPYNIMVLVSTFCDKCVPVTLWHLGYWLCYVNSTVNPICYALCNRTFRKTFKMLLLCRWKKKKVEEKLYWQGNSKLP
# Assay: CHRM5 blockers of acetylcholine calcium response – CHO cells, Fluo-8 calcium fluorescence, primary screen (AID 624040);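 note: 0% = acetylcholine EC80 with DMSO and 100% = DMSO without agonist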
# Conditions: CHO-hM5 cells, ACh EC80, at 3 µM, hits give high values
row,Compound,inhibition
1,O=c1c2ccccc2nc(/C=C/c2ccco2)n1-c1ccccc1O,3.76% (inactive)
2,CCCC(C)n1[nH]c(=O)c2c1NC(=O)CSC2c1ccc(OC)c(OC)c1 (stereo not given),7.43% (inactive)
3,CC1CCCCN1Cc1cccnc1 (stereo not given),12.5% (inactive)
4,CCCCCCCCCCCCn1ccc(=N)cc1,33.9% (active)
5,Cc1ccc(-c2nn(CCC#N)cc2C(=O)O)cc1C,1.31% (inactive)
6,Oc1cc2c(cc1CN1CCN(c3ccccc3)CC1)OCO2,15.7% (inactive)
7,COC1=CC=C2[C@H]3Cc4ccc(OC)c5c4[C@@]2(CCN3C)C1O5 (stereo not given in full),-5.74% (inactive)
8,CC1CCCN1CCC(C(N)=O)(c1ccccc1)c1ccccc1 (stereo not given),99.5% (active)
9,CCn1cc(CN2CCCC(C(=O)c3cccc(C(F)(F)F)c3)C2)cn1 (stereo not given),12.4% (inactive)
10,COC(=O)C[C@H]1CC[C@H]2NC[C@@H](O)COC[C@@H]2O1,7.66% (inactive)
11,Cc1ncoc1C(=O)NCC1=C(c2cccc3ccccc23)C[C@@H]2CC[C@H]1N2Cc1ccco1,-3.17% (inactive)
12,O=C(Cc1ccccc1)N1CCN(C2CCCCCC2)CC1,0.09% (inactive)
13,CC[N+]1(C)CCCC(OC(=O)C(O)(c2ccccc2)c2ccccc2)C1 (stereo not given),98.3% (active)
14,COc1ccc2c(c1O)-c1cccc3c1[C@@H](C2)N(C)CC3,-4.83% (inactive)
15,COc1ccc(C2C=C(C)Oc3c2c(=O)oc2ccccc32)cc1OC (stereo not given),2.6% (inactive)
16,CCOC(=O)C1(c2ccccc2)CCN(CC(O)c2ccc(NC(C)=O)cc2)CC1 (stereo not given),11.2% (inactive)
17,CCCC[N+]1(C)C2CC(OC(=O)C(CO)c3ccccc3)CC1C1OC12 (stereo not given),73.3% (active)
18,Nc1ccc(C(=O)N/N=C2/CN3CCC2CC3)cc1,6.34% (inactive)
19,CC1C2Cn3c(nc4ccccc43)C1N(C)O2 (stereo not given),0.97% (inactive)
20,CNC(=S)N/N=C1\C2CN3CCN(C2)CC1(c1ccccc1)C3,3.28% (inactive)
